Assay results published in PubChem BioAssay AID1159580 (chemical genetic matrix, 2015).
Where “and” joins values, the source holds several entries; their conditions need not be identical. Equal entries are not always repeated. About 2,000 (36%) of roughly 5,500 compounds were called active. About 18% were inconclusive and are not listed. No stated cut-off is given here; in the data, active means normalized growth mostly below about 0.91 (no sharp cut-off); inconclusive means no clear call, values can overlap the other calls; inactive means mostly above about 0.92. Some of the results follow.

Assay: chemical genetic growth profiling, strain panel (AID 1159580);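 further: tested at 20 µM; growth read once vehicle control cultures reached saturation at 30 °C; 1 = growth at the plate median or of vehicle wells; lower values mean less growth of the strain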
Settings: growth OD

Measured: normalized growth

CCN(CC)CCNC(=O)COc1ccc(OC)cc1
inactive: S. cerevisiae deletion strains, locus YAL013W, strain DEP1, active compounds read low 1 | S. cerevisiae deletion strains, locus YBR021W, strain FUR4, active compounds read low 1.01 | S. cerevisiae deletion strains, locus YBR229C, strain ROT2, active compounds read low 0.995 | S. cerevisiae deletion strains, locus YCL029C, strain bik1, active compounds read low 0.983 | S. cerevisiae deletion strains, locus YDL035C, strain GPR1, active compounds read low 1.02 | S. cerevisiae deletion strains, locus YDL074C, strain BRE1, active compounds read low 0.989 | S. cerevisiae deletion strains, locus YDL101C, strain DUN1, active compounds read low 0.993 | S. cerevisiae deletion strains, locus YDL134C, strain PPH21, active compounds read low 1.01 | S. cerevisiae deletion strains, locus YDL185W, strain tfp1, active compounds read low 0.964 | S. cerevisiae deletion strains, locus YDL192W, strain arf1, active compounds read low 0.995 | S. cerevisiae deletion strains, locus YDR101C, strain arx1, active compounds read low 0.973 | S. cerevisiae deletion strains, locus YDR150W, strain NUM1, active compounds read low 0.993 | S. cerevisiae deletion strains, locus YDR162C, strain NBP2, active compounds read low 1.01 | S. cerevisiae deletion strains, locus YDR318W, strain mcm21, active compounds read low 0.988 | S. cerevisiae deletion strains, locus YDR388W, active compounds read low 0.997 | S. cerevisiae deletion strains, locus YDR502C, strain sam2, active compounds read low 1.01 | S. cerevisiae deletion strains, locus YEL061C, strain CIN8, active compounds read low 1 | S. cerevisiae deletion strains, locus YER110C, active compounds read low 0.989 | S. cerevisiae deletion strains, locus YER155C, strain BEM2, active compounds read low 0.998 | S. cerevisiae deletion strains, locus YER167W, strain BCK2, active compounds read low 1.01 | S. cerevisiae deletion strains, locus YGL078C, strain dbp3, active compounds read low 0.997 | S. cerevisiae deletion strains, locus YGL086W, strain mad1, active compounds read low 1.02 | S. cerevisiae deletion strains, locus YGL248W, strain PDE1, active compounds read low 0.995 | S. cerevisiae deletion strains, locus YGR078C, strain PAC10, active compounds read low 0.992 | S. cerevisiae deletion strains, locus YGR135W, strain pre9, active compounds read low 1.01 | S. cerevisiae deletion strains, locus YGR229C, strain SMI1, active compounds read low 1.01 | S. cerevisiae deletion strains, locus YGR252W, strain gcn5, active compounds read low 1.15 | S. cerevisiae deletion strains, locus YHR030C, strain SLT2, active compounds read low 0.995 and 0.975 | S. cerevisiae deletion strains, locus YHR079C, strain IRE1 (second series), active compounds read low 0.986 | S. cerevisiae deletion strains, locus YHR079C, strain IRE1, active compounds read low 0.965 | S. cerevisiae deletion strains, locus YHR094C, strain hxt1, active compounds read low 0.981 | S. cerevisiae deletion strains, locus YHR129C, strain ARP1, active compounds read low 0.994 | S. cerevisiae deletion strains, locus YHR200W, strain rpn10, active compounds read low 0.989 | S. cerevisiae deletion strains, locus YIL066C, strain RNR3, active compounds read low 0.999 | S. cerevisiae deletion strains, locus YIL073C, strain SPO22, active compounds read low 0.974 | S. cerevisiae deletion strains, locus YIL125W, strain kgd1, active compounds read low 1 | S. cerevisiae deletion strains, locus YIR030C, strain dcg1, active compounds read low 0.999 | S. cerevisiae deletion strains, locus YJL095W, strain BCK1, active compounds read low 0.983 and 0.978 | S. cerevisiae deletion strains, locus YJL134W, strain LCB3, active compounds read low 0.994 | S. cerevisiae deletion strains, locus YJL168C, strain set2, active compounds read low 0.981 | S. cerevisiae deletion strains, locus YJL187C, strain SWE1 (second series), active compounds read low 0.984 | S. cerevisiae deletion strains, locus YJR043C, strain POL32, active compounds read low 0.971 | S. cerevisiae deletion strains, locus YJR066W, strain TOR1, active compounds read low 0.939 | S. cerevisiae deletion strains, locus YJR075W, strain HOC1, active compounds read low 0.983 | S. cerevisiae deletion strains, locus YKL009W, strain mrt4, active compounds read low 1.02 | S. cerevisiae deletion strains, locus YKL068W, active compounds read low 0.983 | S. cerevisiae deletion strains, locus YKL085W, strain MDH1 (second series), active compounds read low 0.981 | S. cerevisiae deletion strains, locus YKL085W, strain MDH1, active compounds read low 0.981 | S. cerevisiae deletion strains, locus YKL190W, strain CNB1, active compounds read low 0.997 | S. cerevisiae deletion strains, locus YKR001C, strain vps1, active compounds read low 1.02 | S. cerevisiae deletion strains, locus YLR039C, strain RIC1, active compounds read low 1.06 | S. cerevisiae deletion strains, locus YLR058C, strain SHM2, active compounds read low 1 | S. cerevisiae deletion strains, locus YLR102C, strain apc9, active compounds read low 0.991 | S. cerevisiae deletion strains, locus YLR113W, strain HOG1, active compounds read low 0.969 | S. cerevisiae deletion strains, locus YLR262C, strain YPT6, active compounds read low 1.05 | S. cerevisiae deletion strains, locus YLR268W, strain sec22, active compounds read low 0.96 | S. cerevisiae deletion strains, locus YLR330W, strain CHS5, active compounds read low 0.989 | S. cerevisiae deletion strains, locus YLR342W, strain FKS1 (second series), active compounds read low 1.06 | S. cerevisiae deletion strains, locus YLR371W, strain rom2, active compounds read low 0.99 | S. cerevisiae deletion strains, locus YLR418C, strain cdc73, active compounds read low 1.01 | S. cerevisiae deletion strains, locus YML016C, strain PPZ1, active compounds read low 1.01 | S. cerevisiae deletion strains, locus YML032C, strain rad52, active compounds read low 0.97 | S. cerevisiae deletion strains, locus YML124C, strain tub3, active compounds read low 0.996 | S. cerevisiae deletion strains, locus YMR078C, strain ctf18, active compounds read low 0.978 | S. cerevisiae deletion strains, locus YMR223W, strain ubp8, active compounds read low 1.04 | S. cerevisiae deletion strains, locus YMR263W, strain SAP30, active compounds read low 0.982 | S. cerevisiae deletion strains, locus YMR307W, strain GAS1, active compounds read low 1.05 | S. cerevisiae deletion strains, locus YNL067W, strain RPL9B, active compounds read low 0.97 | S. cerevisiae deletion strains, locus YNL128W, strain TEP1, active compounds read low 0.994 | S. cerevisiae deletion strains, locus YNL153C, strain GIM3, active compounds read low 0.988 | S. cerevisiae deletion strains, locus YNL183C, strain NPR1, active compounds read low 0.937 | S. cerevisiae deletion strains, locus YNL233W, strain BNI4, active compounds read low 1.01 | S. cerevisiae deletion strains, locus YNL250W, strain rad50, active compounds read low 0.993 | S. cerevisiae deletion strains, locus YNL271C, strain bni1, active compounds read low 0.987 | S. cerevisiae deletion strains, locus YNL298W, strain CLA4, active compounds read low 0.993 | S. cerevisiae deletion strains, locus YNL307C, strain MCK1, active compounds read low 0.999 | S. cerevisiae deletion strains, locus YNL322C, strain KRE1, active compounds read low 0.992 | S. cerevisiae deletion strains, locus YNR052C, strain pop2, active compounds read low 0.984 | S. cerevisiae deletion strains, locus YOL006C, strain TOP1, active compounds read low 1.01 | S. cerevisiae deletion strains, locus YOL012C, strain htz1 0.754 | S. cerevisiae deletion strains, locus YOL147C, strain pex11, active compounds read low 0.997 | S. cerevisiae deletion strains, locus YOR061W, strain CKA2, active compounds read low 1.01 | S. cerevisiae deletion strains, locus YOR069W, strain VPS5, active compounds read low 0.998 | S. cerevisiae deletion strains, locus YOR136W, strain idh2, active compounds read low 1.01 | S. cerevisiae deletion strains, locus YOR144C, strain elg1, active compounds read low 0.998 | S. cerevisiae deletion strains, locus YOR184W, strain ser1, active compounds read low 0.983 | S. cerevisiae deletion strains, locus YOR231W, strain MKK1, active compounds read low 0.964 | S. cerevisiae deletion strains, locus YOR316C, strain cot1, active compounds read low 0.981 | S. cerevisiae deletion strains, locus YPL055C, strain LGE1, active compounds read low 0.949 | S. cerevisiae deletion strains, locus YPL241C, strain CIN2, active compounds read low 1.01 | S. cerevisiae deletion strains, locus YPL256C, strain CLN2, active compounds read low 0.972 | S. cerevisiae deletion strains, locus YPR119W, strain clb2, active compounds read low 0.99 | S. cerevisiae deletion strains, locus YPR141C, strain kar3, active compounds read low 0.992 | S. cerevisiae deletion strains, locus YPR163C, strain tif3, active compounds read low 0.994 | S. cerevisiae deletion strains, locus YPR167C, strain met16, active compounds read low 0.975 | S. cerevisiae deletion strains, strain wtn01, active compounds read low 0.962 | S. cerevisiae strains, strain wild type, active compounds read low 1
